Data from PubChem BioAssay.

Tests used:
[1] = test system: Botulinum neurotoxin type F light chain protease (Clostridium botulinum); assay: Botulinum neurotoxin type F light chain protease inhibition, multiplex microsphere flow cytometry, validation set (AID 588459); settings: multiplex microsphere protease substrate cleavage assay, at 10 µM, hits give high values
[2] = molecular target: Botulinum neurotoxin type A (Clostridium botulinum) (UniProt P0DPI0); assay: BoNT/A light chain protease inhibitors, biochemical, multiplex microsphere flow cytometry, validation set (AID 588460); settings: at 10 µM, hits give high values
Botulinum neurotoxin type A (Clostridium botulinum), sequence (P0DPI0 whole entry, looked up): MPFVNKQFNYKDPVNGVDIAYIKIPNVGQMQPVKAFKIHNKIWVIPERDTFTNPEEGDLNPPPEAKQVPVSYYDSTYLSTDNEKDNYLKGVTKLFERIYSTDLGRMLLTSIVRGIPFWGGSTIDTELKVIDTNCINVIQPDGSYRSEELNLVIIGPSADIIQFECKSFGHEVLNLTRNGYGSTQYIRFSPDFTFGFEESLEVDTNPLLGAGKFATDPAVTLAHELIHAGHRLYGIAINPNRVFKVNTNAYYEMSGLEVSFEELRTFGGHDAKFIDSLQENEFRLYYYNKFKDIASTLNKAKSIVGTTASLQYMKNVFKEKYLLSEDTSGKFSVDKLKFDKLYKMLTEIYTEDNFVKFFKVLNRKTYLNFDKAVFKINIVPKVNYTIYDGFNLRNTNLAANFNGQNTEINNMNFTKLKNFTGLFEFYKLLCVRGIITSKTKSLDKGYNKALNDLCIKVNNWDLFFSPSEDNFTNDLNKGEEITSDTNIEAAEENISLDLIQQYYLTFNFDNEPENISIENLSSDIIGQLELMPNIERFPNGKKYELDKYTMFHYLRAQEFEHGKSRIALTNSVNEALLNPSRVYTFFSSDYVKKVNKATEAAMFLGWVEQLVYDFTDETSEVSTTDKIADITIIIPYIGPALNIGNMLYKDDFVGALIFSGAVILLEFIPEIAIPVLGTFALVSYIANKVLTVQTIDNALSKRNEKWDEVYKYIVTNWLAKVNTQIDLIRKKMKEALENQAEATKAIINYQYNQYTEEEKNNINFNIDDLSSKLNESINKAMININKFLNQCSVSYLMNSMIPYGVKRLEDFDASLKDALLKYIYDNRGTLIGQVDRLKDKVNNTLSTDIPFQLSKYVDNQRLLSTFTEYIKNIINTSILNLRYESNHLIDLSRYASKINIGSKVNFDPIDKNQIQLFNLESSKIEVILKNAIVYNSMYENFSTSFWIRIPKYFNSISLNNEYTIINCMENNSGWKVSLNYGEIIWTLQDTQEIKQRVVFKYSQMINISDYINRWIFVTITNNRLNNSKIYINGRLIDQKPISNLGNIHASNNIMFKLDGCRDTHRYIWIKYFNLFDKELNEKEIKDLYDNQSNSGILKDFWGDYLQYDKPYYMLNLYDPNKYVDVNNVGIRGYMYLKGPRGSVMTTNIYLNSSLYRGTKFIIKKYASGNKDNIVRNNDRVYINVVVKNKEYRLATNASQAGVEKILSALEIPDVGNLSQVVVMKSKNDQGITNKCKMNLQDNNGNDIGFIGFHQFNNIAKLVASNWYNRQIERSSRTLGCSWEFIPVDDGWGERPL

[3] = molecular target: Lethal factor (Bacillus anthracis) (UniProt P15917); assay: Lethal factor protease inhibitors, Bacillus anthracis, multiplex microsphere cleavage assay, validation set (AID 588461); settings: flow cytometry, at 10 µM, hits give high values
Lethal factor (Bacillus anthracis), sequence (P15917 whole entry, looked up): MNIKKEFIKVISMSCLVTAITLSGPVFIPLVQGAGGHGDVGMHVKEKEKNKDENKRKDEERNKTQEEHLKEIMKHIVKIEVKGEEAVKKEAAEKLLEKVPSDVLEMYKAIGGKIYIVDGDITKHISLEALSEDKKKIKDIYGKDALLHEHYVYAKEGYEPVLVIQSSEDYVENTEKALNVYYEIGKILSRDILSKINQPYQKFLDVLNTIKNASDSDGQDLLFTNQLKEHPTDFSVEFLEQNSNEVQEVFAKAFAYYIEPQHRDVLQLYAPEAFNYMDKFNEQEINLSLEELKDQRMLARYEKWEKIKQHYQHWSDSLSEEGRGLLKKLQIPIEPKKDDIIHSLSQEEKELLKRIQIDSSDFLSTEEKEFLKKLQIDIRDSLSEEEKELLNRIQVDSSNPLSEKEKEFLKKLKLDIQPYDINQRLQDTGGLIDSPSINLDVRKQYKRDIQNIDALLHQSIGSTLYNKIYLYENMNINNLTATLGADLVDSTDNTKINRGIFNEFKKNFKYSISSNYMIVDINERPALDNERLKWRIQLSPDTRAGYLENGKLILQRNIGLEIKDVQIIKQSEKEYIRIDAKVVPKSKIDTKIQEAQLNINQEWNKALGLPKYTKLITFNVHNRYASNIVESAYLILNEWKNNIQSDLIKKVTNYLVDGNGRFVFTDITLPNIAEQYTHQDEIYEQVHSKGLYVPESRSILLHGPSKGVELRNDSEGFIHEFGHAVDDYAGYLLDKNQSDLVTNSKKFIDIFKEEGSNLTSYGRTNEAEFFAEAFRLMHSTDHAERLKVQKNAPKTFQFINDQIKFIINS

Measured: inhibition

Cc1ccc(S(=O)(=O)NC(=O)NN2CCCCCC2)cc1
inactive: [1] -4.6% | [2] -1.6% | [3] -4.1%

COc1ccc(OC(C)C(=O)Nc2ccc([N+](=O)[O-])cc2)cc1 (configuration not stated)
inactive: [1] 4% | [2] 1.9% | [3] -0.5%

CC(=O)[C@H]1CC[C@H]2[C@@H]3CCC4=CC(=O)CC[C@]4(C)[C@H]3CC[C@]12C
inactive: [1] 2.7% | [2] 1.5% | [3] 3.1%

CN(Cc1ccccc1)CC(O)COc1ccc(CNCc2cccnc2)cc1 (configuration not stated)
inactive: [1] -3.8% | [2] 0.2% | [3] -5.3%

CC(=O)N(CCC1(C(C)C)CCOC(C)(C)C1)Cc1ccco1 (configuration not stated)
inactive: [1] -2% | [2] -1.4% | [3] 0.2%

COc1ccc(CCn2c(C)nc3c(c(=O)c4ccccc4n3C)c2=O)cc1
inactive: [1] 3.4% | [2] 0.2% | [3] 5.5%

CCc1nc(N)nc(N)c1-c1ccc(Cl)cc1
inactive: [1] 0.4% | [2] -0.6% | [3] -2.6%

CC(=O)c1c[nH]c2ccc(C)cc2c1=O
inactive: [1] -1.7% | [2] -0.6% | [3] -1.2%

CCc1ccc(/C=C2\Oc3cc(OC(=O)N4CCOCC4)ccc3C2=O)cc1
inactive: [1] 0.7% | [2] -0.2% | [3] 0.7%

CC(CCc1ccccc1)NC(=O)/C=C/c1ccccc1 (configuration not stated)
inactive: [1] 4.2% | [2] 0.4% | [3] 1.8%

CCc1ccc(CN(C)Cc2nc(Cc3ccccc3)no2)nc1
inactive: [1] 1.4% | [2] 0.5% | [3] 1.2%

O=C(CN1CCN(Cc2ccccc2)CC1)N1CCCc2c1c(=O)oc1ccc(O)cc21
inactive: [1] 2% | [2] -1.5% | [3] -8.3%

CCN(CCCc1ccccc1)CCCc1ccccc1
inactive: [1] 1% | [2] -0.4% | [3] -2.4%

c1cnc2c(c1)ccc1cccnc12
inactive: [1] -1.4% | [2] -5.9% | [3] -2.3%

COc1ccc(CCN2CCC(Nc3nc4ccccc4n3Cc3ccc(F)cc3)CC2)cc1
inactive: [1] -1.8% | [2] 0.4% | [3] 1.2%

O=C(CN1C(=O)c2ccccc2S1(=O)=O)Nc1ccccc1
inactive: [1] 2.3% | [2] 0.2% | [3] -4.6%

c1ccc2c(c1)CCCC2C1=NCCN1 (configuration not stated)
inactive: [1] 0.7% | [2] 0.9% | [3] 0.6%

O=C(/C=C/c1ccc2c(c1)OCCCO2)c1ccc2ccccc2c1O
inactive: [1] 1.8% | [2] 1.1% | [3] -5.5%

Cc1coc2c1c(C)cc1oc(=O)c(Cc3ccccc3)c(C)c12
inactive: [1] 1.9% | [2] -0.5% | [3] -4.3%

N#CCC(N)=C(C#N)C#N
inactive: [1] -6% | [2] -2% | [3] -6%

CCn1c(SCC(=O)c2ccccc2)nc2ccccc2c1=O
inactive: [1] -3% | [2] -0.1% | [3] -5.1%

CCOC(=O)C(NC(C)=O)C(O)c1ccc([N+](=O)[O-])cc1 (configuration not stated)
inactive: [1] 7.5% | [2] 2.6% | [3] -2.3%

CC(C)(C)OC(=O)COc1cc(OCC(=O)OC(C)(C)C)c2c(=O)cc(-c3ccccc3)oc2c1
inactive: [1] 1.4% | [2] 0.8% | [3] -7.2%

C[C@]12CCC(=O)C=C1CC[C@@H]1[C@@H]2C(=O)C[C@@]2(C)[C@H]1CC[C@]2(O)C(=O)CO
inactive: [1] -4.6% | [2] -1.7% | [3] -0.3%

Cc1ccc(C(=O)NC(=S)NCCCN2CCOCC2)cc1
inactive: [1] 3.6% | [2] -1.4% | [3] 6.1%

COc1ccccc1/C=C/C(=O)c1c2c(c(C)[nH]c1=O)CCCC2
inactive: [1] -1.3% | [2] 0.5% | [3] -5.8%

COc1cc2c(cc1OC)C(Cc1ccc(O)cc1)N(C)CC2 (configuration not stated)
inactive: [1] 2.2% | [2] 0% | [3] -0.9%

Cc1ccc(S(=O)(=O)N[C@@H](C)C(=O)N2CCC(C(=O)N3CCC[C@H]3C(=O)O)CC2)cc1
inactive: [1] 1.9% | [2] 1% | [3] -1.7%

COc1cccc(N2CC34C=CC(O3)C(C(=O)O)C4C2=O)c1 (configuration not stated)
inactive: [1] 3.9% | [2] 0.3% | [3] 6%
